Where “and” joins values, the source holds several entries; their conditions need not be identical. Identical values can stand only once. Some structures have more than one record in an assay (separate samples or runs), and their calls can disagree. Calls of active or inactive are those of the source. Rule for the calls: active = hit-call score of the fitted dose curve at least 0.9, where 1 is the maximum; inactive = score below 0.9.
Legend:
[1] = read-out: Interleukin-8 (IL8), CXCL8 (gene 3576); assay: BSK_MyoF_IL8: BioMAP Diversity Plus: MyoF Assay for Interleukin-8 (IL8) Biomarker Activity (AID 2284261); conditions: primary human lung fibroblasts
Summary of the method: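 Human lung fibroblast (MyoF system) cultures dosed for 24 h, then IL-8 measured by ELISA. Response taken relative to DMSO; parallel SRB total-protein staining for cytotoxicity.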

CD90, THY1 (gene 7070) = assay: BSK_BF4T_CD90: BioMAP Diversity Plus: BF4T Assay for CD90 Biomarker Activity (AID 2284262); conditions: primary human bronchial epithelial cells with fibroblasts
Summary of the method: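 CD90 levels by ELISA after 24 h treatment of human bronchial epithelial cell/dermal fibroblast cultures, analysed versus DMSO. Overt cytotoxicity checked in parallel cultures by sulforhodamine B staining.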

[2] = read-out: Interleukin-8 (IL8), CXCL8 (gene 3576); assay: BSK_BF4T_IL8: BioMAP Diversity Plus: BF4T Assay for Interleukin-8 (IL8) Biomarker Activity (AID 2284263); conditions: primary human bronchial epithelial cells with fibroblasts
Procedure: (§1) BSK_BF4T is a cell-based, multiplexed-readout assay that uses bronchial epithelial cells and dermal fibroblasts, a human vascular primary cell, with measurements taken at 24 hours after chemical dosing in a microplate: 96-well plate.BSK_BF4T_IL8 is an assay component measured in the BSK_BF4T assay. It measures IL-8 antibody related to regulation of gene expression using ELISA technology.Data from the assay component BSK_BF4T_IL8 was analyzed at the endpoint, BSK_BF4T_IL8, in the positive analysis fitting direction relative to DMSO as the negative control and baseline of activity. Using a type of binding reporter, gain or loss-of-signal activity can be used to understand protein changes. To generalize the intended target to other relatable targets, this assay endpoint is annotated to the 'cytokine' intended target family, where the subfamily is 'interleukins'.
(§2) The levels of cell surface (or secreted, indicated by the prefix "s") biomarker endpoints were measured by ELISA. Overt cytotoxicity to cells in confluent adherent cultures (all systems other than the BT system) was assessed by measuring total protein levels using sulforhodamine B (SRB) staining in parallel cultures at the time of biomarker measurements, indicated as SRB endpoints. For proliferation assays for adherent cell types, individual cell types are cultured at sub-confluence and relative cell numbers quantified by SRB staining at time points optimized for each system (48 h: 3C and CASM3C systems; 72 h: BT and HDF3CGF systems; 96 h: SAg system). SRB was performed by staining cells with 0.1% SRB after fixation with 10% TCA and reading wells at 560 nm.Viability and proliferation of PBMC (T cells) was quantified by Alamar Blue reduction for the SAg and BT systems. For PBMC viability (referred to as PBMC Cytotoxicity within the assay endpoint names), cells were plated (75,000/well in a 96-well plate) and then chemical samples added for 1 h before addition of activators, SEB and TSST-1 (20 ng/mL final concentration each). Cells were incubated for 90 h. Then, Alamar Blue (20 uL/well) (Invitrogen, Cat DAL1100) was added for 6 h, and the plates were read with a fluorescence microplate reader at 546/580 nm (excitation/emission). For PBMC proliferation, cells were plated and activated as above but incubated for only 16 h prior to addition of Alamar Blue. Plates were read after 6 h.

[3] = read-out: Interleukin-1 alpha (IL1a), IL1A (gene 3552); assay: BSK_BF4T_IL1a: BioMAP Diversity Plus: BF4T Assay for Interleukin-1 alpha (IL1a) Biomarker Activity (AID 2284264); conditions: primary human bronchial epithelial cells with fibroblasts
Procedure: as §1, with “plate.BSK_BF4T_IL1a” for “plate.BSK_BF4T_IL8”, “IL-1a” for “IL-8”, “BSK_BF4T_IL1a” for “BSK_BF4T_IL8”, “BSK_BF4T_IL1a,” for “BSK_BF4T_IL8,”
as §2

Decorin, DCN (gene 1634) = assay: BSK_MyoF_Decorin: BioMAP Diversity Plus: MyoF Assay for Decorin Biomarker Activity (AID 2284265); conditions: primary human lung fibroblasts
Procedure: BSK_MyoF is a cell-based, multiplexed-readout assay that uses lung fibroblasts, […], with measurements taken at 24 hours after chemical dosing in a microplate: 96-well plate.BSK_MyoF_Decorin is an assay component measured in the BSK_MyoF assay. It measures Decorin antibody related to regulation of gene expression using ELISA technology.Data from the assay component BSK_MyoF_Decorin was analyzed at the endpoint, BSK_MyoF_Decorin, in the positive analysis fitting direction relative to DMSO as the negative control and baseline of activity. Using a type of binding reporter, gain or loss-of-signal activity can be used to understand protein changes. To generalize the intended target to other relatable targets, this assay endpoint is annotated to the 'cell adhesion molecules' intended target family, where the subfamily is 'decorin'.
as §2

KRT18 (gene 3875) = assay: BSK_BF4T_Keratin818: BioMAP Diversity Plus: BF4T Assay for Keratin 818 Biomarker Activity (AID 2284266); conditions: primary human bronchial epithelial cells with fibroblasts
Procedure: as §1, with “plate.BSK_BF4T_Keratin818” for “plate.BSK_BF4T_IL8”, “Keratin 8/18” for “IL-8”, “BSK_BF4T_Keratin818” for “BSK_BF4T_IL8”, “BSK_BF4T_Keratin818,” for “BSK_BF4T_IL8,”, “'cell adhesion molecules'” for “'cytokine'”, “'keratin'.” for “'interleukins'.”
as §2

[4] = BSK_MyoF_SRB: Viability Assessment in the BioMAP Diversity Plus: MyoF Assay (AID 2284267); conditions: primary human lung fibroblasts;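 note: total protein by SRB absorbance in parallel cultures as cytotoxicity measure; cells assessed 24 h after compound addition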
Summary of the method: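 In this viability endpoint, fibroblasts from human lung are treated for 24 h, TCA-fixed, SRB-stained (0.1%) and read at 560 nm. Gain of signal relative to DMSO defines activity.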

[5] = read-out: Matrix Metallopeptidase 1 (MMP1), MMP1 (gene 4312); assay: BSK_MyoF_MMP1: BioMAP Diversity Plus: MyoF Assay for Matrix Metallopeptidase 1 (MMP1) Biomarker Activity (AID 2284268); conditions: primary human lung fibroblasts
Summary of the method: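 Human lung fibroblast primary cells; MMP1 measured by ELISA 24 h after dosing, fitted in the positive direction relative to DMSO. Parallel SRB staining (0.1%, after 10% TCA fixation, 560 nm) assesses overt cytotoxicity.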

[6] = read-out: TIMP metallopeptidase inhibitor 1 (TIMP1), TIMP1 (gene 7076); assay: BSK_MyoF_TIMP1: BioMAP Diversity Plus: MyoF Assay for TIMP metallopeptidase inhibitor 1 (TIMP1) Biomarker Activity (AID 2284269); conditions: primary human lung fibroblasts
Summary of the method: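 Fibroblasts from human lung are dosed with chemical, cultured 24 h, and assayed for TIMP-1 by ELISA. Increases over the DMSO baseline are scored, with SRB total-protein staining run in parallel for cytotoxicity.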

[7] = read-out: Matrix Metallopeptidase 1 (MMP1), MMP1 (gene 4312); assay: BSK_BF4T_MMP1: BioMAP Diversity Plus: BF4T Assay for Matrix Metallopeptidase 1 (MMP1) Biomarker Activity (AID 2284270); conditions: primary human bronchial epithelial cells with fibroblasts
Summary of the method: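 MMP-1 quantified by ELISA in primary human bronchial epithelial/dermal fibroblast co-cultures, 24 hours post-dosing, with DMSO as baseline; parallel sulforhodamine B staining (560 nm) tracks overt cytotoxicity.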

SMILES	outcome [1]	outcome (CD90, THY1 (gene 7070))	outcome [2]	outcome [3]	outcome (Decorin, DCN (gene 1634))	outcome (KRT18 (gene 3875))	outcome [4]	outcome [5]	outcome [6]	outcome [7]	AC50 [1]	AC50 [3]	AC50 (Decorin, DCN (gene 1634))	AC50 (KRT18 (gene 3875))	AC50 [4]	AC50 [6]	AC50 (CD90, THY1 (gene 7070))	AC50 [2]	AC50 [7]
OCCC(F)(F)C(F)(F)C(F)(F)C(F)(F)C(F)(F)C(F)(F)F	inactive	inactive	inactive	inactive	inactive	inactive	inactive	inactive	inactive	inactive									
OCCC(F)(F)C(F)(F)C(F)(F)C(F)(F)C(F)(F)C(F)(F)C(F)(F)C(F)(F)F	inactive	inactive	inactive	inactive		inactive		inactive		inactive	14.9 µM (active)	21.5 µM (active)	15.1 µM (active) and 14.5 µM (active)	38.6 µM (active)	15.1 µM (active) and 14.7 µM (active)	13.1 µM (active) and 9.78 µM (active)			
CCCCCCCCCCCCCC[N+](C)(C)C											9.47 µM (active)		28.4 µM (active)		5.25 µM (active)	3.32 µM (active)			
NCC(F)(F)C(F)(F)C(F)(F)C(F)(F)C(F)(F)C(F)(F)C(F)(F)F	inactive	inactive	inactive	inactive	inactive	inactive	inactive	inactive	inactive	inactive									
C=C(C)C(=O)OCCC(F)(F)C(F)(F)C(F)(F)C(F)(F)C(F)(F)C(F)(F)F	inactive	inactive	inactive	inactive	inactive	inactive	inactive	inactive	inactive	inactive									
C[C@@H]1C[C@H]2[C@@H]3CCC4=CC(=O)C=C[C@]4(C)[C@@]3(F)[C@@H](O)C[C@]2(C)[C@@]1(O)C(=O)COP(=O)(O)O	inactive	inactive	inactive	inactive	inactive	inactive	inactive	inactive	inactive	inactive						0.562 µM (active)			
FC(F)(I)C(F)(F)C(F)(F)C(F)(F)C(F)(F)C(F)(F)I	inactive	inactive						inactive			15 µM (active) and 16.4 µM (active) and 15.6 µM (active)	22.7 µM (active) [middle of 5 runs]	7.74 µM (active) [middle of 5 runs]		7.31 µM (active) [middle of 5 runs]	7.01 µM (active) [middle of 5 runs]	6.21 µM (active)	14.9 µM (active) [middle of 5 runs]	23.4 µM (active) [middle of 5 runs]

— PubChem BioAssay (EPA / NIEHS)
